PubChem BioAssay (NCI)
This is part of a sample that, as a whole, favours compounds with a hit. Of some 83,000 tested, about 20% had one in any assay.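 Cells were grown in 96-well plates and exposed to the test compound at a single concentration for 48 hours; results are reported as percent growth, with values below 10 considered active.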 Activity calls are given as the source filed them.

What was measured:
Test in all cases: NCI-60 one-dose screen, 48 h (100 = growth as untreated, 0 = no growth, -100 = all killed)
Conditions in all cases: 10 µM unless noted
DU-145 prostate = tested on: DU-145 prostate
K-562 leukemia = tested on: K-562 leukemia
MALME-3M melanoma = tested on: MALME-3M melanoma
MDA-MB-231 breast = tested on: MDA-MB-231 breast
RXF 393 renal = tested on: RXF 393 renal
SF-268 CNS = tested on: SF-268 CNS
SF-295 CNS = tested on: SF-295 CNS
SF-539 CNS = tested on: SF-539 CNS
UACC-257 melanoma = tested on: UACC-257 melanoma
M14 melanoma = tested on: M14 melanoma

Measured: growth

CC1CN(/N=C/c2ccc([N+](=O)[O-])o2)C(=N)O1 (stereo not given)
inactive: DU-145 prostate 121% | K-562 leukemia 108% | MALME-3M melanoma 78.8% | MDA-MB-231 breast 102% | RXF 393 renal 102% | SF-268 CNS 90.1% | SF-295 CNS 88.9% | SF-539 CNS 96.9% | UACC-257 melanoma 99.5% | M14 melanoma 106%

C=C1CC[C@@H]2[C@](C)(COC(C)=O)[C@H](OC(C)=O)CC[C@@]2(C)[C@@H]1CC(NCc1ccccc1)C1=CCOC1=O (stereo not given in full)
inactive: DU-145 prostate 67.2% | K-562 leukemia 24.7% | MALME-3M melanoma 77.1% | MDA-MB-231 breast 64.7% | RXF 393 renal 74.3% | SF-268 CNS 62.1% | SF-295 CNS 63.9% | SF-539 CNS 79.5% | UACC-257 melanoma 32.8% | M14 melanoma 42.1%

O=C1/C=C/[C@@H](O)[C@@H]2C[C@@H](O)C[C@H]2/C=C/CCC[C@H](CO)O1
inactive: DU-145 prostate 92.9% | K-562 leukemia 46.8% | SF-268 CNS 20.6% | SF-295 CNS 23.9% | SF-539 CNS 34.8% | UACC-257 melanoma 29.9% | M14 melanoma 11.6%
active: MALME-3M melanoma 7.5% | MDA-MB-231 breast 3.23% | RXF 393 renal -29.9%

O=C(O)C1C(c2ccccc2)c2ccccc2C(O)C1CO (stereo not given)
inactive: DU-145 prostate 136% | K-562 leukemia 111% | MALME-3M melanoma 146% | MDA-MB-231 breast 94.9% | RXF 393 renal 123% | SF-268 CNS 116% | SF-295 CNS 120% | SF-539 CNS 99.7% | UACC-257 melanoma 98.9% | M14 melanoma 99.5%

COc1ccc2c(c1)CC[C@@H]1[C@@H]2CC[C@]2(C)[C@@H](O)C(=O)C[C@@H]12
inactive: DU-145 prostate 104% | K-562 leukemia 94.2% | MALME-3M melanoma 148% | MDA-MB-231 breast 109% | RXF 393 renal 134% | SF-268 CNS 97.1% | SF-295 CNS 109% | SF-539 CNS 100% | UACC-257 melanoma 106% | M14 melanoma 110%

COc1cc(C2CC(C3C(=O)N(C)C(=O)N(C)C3=O)=NN2C=O)cc(OC)c1OC (stereo not given)
inactive: DU-145 prostate 111% | K-562 leukemia 88% | MALME-3M melanoma 109% | MDA-MB-231 breast 103% | RXF 393 renal 109% | SF-268 CNS 102% | SF-295 CNS 98.1% | SF-539 CNS 104% | UACC-257 melanoma 78.3% | M14 melanoma 84%

CCN(CC)CCCCCCCNc1c2ccc(Cl)cc2nc2ccc(OC)cc12
active: DU-145 prostate -28.6% | K-562 leukemia -21.5% | MALME-3M melanoma -20.6% | MDA-MB-231 breast -30% | RXF 393 renal -70.8% | SF-268 CNS -59.1% | SF-295 CNS -51.6% | SF-539 CNS -71.2% | UACC-257 melanoma -84.3% | M14 melanoma -48.8%

CC(C)N(Cc1ccccc1)c1c(Cl)ssc1=O
inactive: DU-145 prostate 94.9% | K-562 leukemia 108% | MALME-3M melanoma 104% | MDA-MB-231 breast 89.3% | RXF 393 renal 74.8% | SF-268 CNS 118% | SF-295 CNS 108% | SF-539 CNS 96% | UACC-257 melanoma 94.3% | M14 melanoma 91%

C=C1CCC2C(C)(COC(=O)CC)C(OC(=O)CC)CCC2(C)C1C/C=C1/C(=O)OCC1OC(=O)CC (stereo not given)
inactive: DU-145 prostate 28.9% | SF-268 CNS 39.4% | SF-295 CNS 56.7%
active: K-562 leukemia 2.81% | MALME-3M melanoma 2.98% | MDA-MB-231 breast -29.6% | RXF 393 renal -97.5% | SF-539 CNS -64.3% | UACC-257 melanoma 0.936% | M14 melanoma -76.8%

COc1ccc2c(c1)[n+](=O)c(C(=O)/C=C/c1cc(OC)c(OC)c(OC)c1)c(C)n2[O-]
inactive: DU-145 prostate 47.6% | K-562 leukemia 35.4% | MALME-3M melanoma 91.8% | MDA-MB-231 breast 67.9% | RXF 393 renal 48.6% | SF-268 CNS 56.3% | SF-295 CNS 87.5% | SF-539 CNS 81.9% | UACC-257 melanoma 80.5% | M14 melanoma 80.1%

Oc1c(Cl)cc(Oc2cc(Cl)c(O)c(CN3CCOCC3)c2)cc1CN1CCOCC1
inactive: DU-145 prostate 101% | K-562 leukemia 81.4% | MALME-3M melanoma 105% | MDA-MB-231 breast 96.6% | RXF 393 renal 104% | SF-268 CNS 87.9% | SF-295 CNS 99.4% | SF-539 CNS 98.2% | UACC-257 melanoma 86.4% | M14 melanoma 105%

Nc1c(C(=O)Nc2cccc(Cl)c2)sc2nc3c(cc12)C(O)CCC3 (stereo not given)
active: DU-145 prostate 7.3% | RXF 393 renal -25.4% | SF-539 CNS -24.9%
inactive: K-562 leukemia 10.6% | MALME-3M melanoma 40.2% | MDA-MB-231 breast 42.6% | SF-268 CNS 50.2% | SF-295 CNS 13.7% | UACC-257 melanoma 66.1% | M14 melanoma 17.1%

Nc1nc(Nc2ccccc2SSc2ccccc2Nc2nc(N)nc(-c3ccc(I)cc3)n2)nc(-c2ccc(I)cc2)n1
inactive: DU-145 prostate 66% | K-562 leukemia 68.7% | MALME-3M melanoma 103% | MDA-MB-231 breast 55% | RXF 393 renal 88.2% | SF-268 CNS 43% | SF-295 CNS 47.6% | SF-539 CNS 89.2% | UACC-257 melanoma 110% | M14 melanoma 77.2%
